LASV entry inh = inhibitors of Lassa virus binding or cell entry. Lassa virus pseudotype entry inhibition, cell reporter. Potency, µM (highest dose often 37.9 µM), without a hit: at the highest dose activity change, negative = inhibition, usual class: inhibitors. hit rate 1.2% among 300,000. AID 540256; calls by dose curve; tested in HEK293 cells; further: potency means the concentration at half of the fitted maximal effect; nearly all actives have a fitted effect of over 50% in size
HCMV inh = blocks human cytomegalovirus replication; HFF cells, HCMV-luciferase reporter, 72 h; hits give low values; activity change, negative = inhibition, % at 57.5 µM; hit rate 4.5% among 410,000; in the data active means activity change below about -60%; inconclusive means no clear call, values can overlap the other calls; inactive means above about -39%
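Luciferase read-out from HCMV-luciferase-infected HFFs (MOI 1 PFU/cell) 72 h post infection at 37C; compounds added after 16 h cell attachment; activity normalized between buffer-only basal and Salinomycin (10uM) inhibitor controls.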
FMDV inh = foot and mouth disease virus antiviral activity. FMDV antiviral cell-based qHTS. Potency, µM (highest dose often 57.9 µM), for the others: at the top dose activity change, negative = inhibition, most hits filed as inhibitors. hit rate 1.2% among 410,000. AID 1159524; calls by dose curve; tested in HEK293T cells; further: read-out not given here; potency means the concentration at half of the fitted maximal effect; nearly all actives have a fitted effect of over 45% in size
MARV entry inh = Marburg virus entry inhibition; Potency, µM (series often up to 37.8 µM), for the others: top-dose activity change, negative = inhibition, most hits filed as inhibitors; AID 540276; Marburg virus pseudotyped entry inhibition, cell reporter; hit rate 1.8% among 300,000; calls by dose curve; tested in HEK293 cells; further: potency means the concentration at half of the fitted maximal effect
VACV Venus inh = vaccinia inhibition (Venus reporter); Vaccinia virus Venus reporter expression, fluorescence; Potency, µM (titrated, usually from 36.5 µM), without a hit: at the highest dose activity change, negative = inhibition, most hits filed as inhibitors; hit rate 0.46% among 330,000; calls by dose curve; tested in A549 cells; further: potency means the concentration at half of the fitted maximal effect; nearly all actives have a fitted effect of over 30% in size
VACV mCherry inh = inhibitors of vaccinia virus infection (mCherry reporter signal); AID 720579; Potency, µM (series often up to 36.5 µM), inactives show top-dose activity change, negative = inhibition, actives largely listed as inhibitors; hit rate 0.63% among 310,000; Vaccinia virus mCherry reporter infection, fluorescence; calls by dose curve; tested in A549 cells; further: potency means the concentration at half of the fitted maximal effect; nearly all actives have a fitted effect of over 35% in size
Starred values were filed as active, the others as inactive; i = inactive; u = inconclusive; x = no result shown; + = active, no number; [ ] = remark or other dose. The list is not random: actives were taken first. Their share in the collection is about 6.5%. On the % scale 0 is the no-effect control and ±100 the full control effect.

SMILES | LASV entry inh | HCMV inh | FMDV inh | MARV entry inh | VACV Venus inh | VACV mCherry inh
CC1=C(C(=O)Nc2ccccc2)C(c2cccnc2)n2nc(SCc3ccccc3Cl)nc2N1 (stereo not given) | 13%[46.1 µM] | -2 | -19% | 6%[46.1 µM] | -11% | -16%
Cc1ccc(NC(=O)CNc2cccc(S(=O)(=O)N3CCCCC3)c2)cc1F | -21% | -35 | u | u | -19% | u
O=C(NC(Cc1ccc(O)cc1)C(=O)N=Nc1c(O)[nH]c2ccccc12)c1ccccc1 (stereo not given) | -7%[46.1 µM] | -83* | 12% | 6% | -5% | -5%
COc1ccccc1C1=NNC(=NCc2ccccc2)SC1 | 12% | -60* | 24% | u | -19% | -11%
CCC(=O)N1CCCc2cc(S(=O)(=O)N3CCC(C(=O)Nc4ccc(C#N)cc4)CC3)ccc21 | -4%[46.1 µM] | 0 | u | x | -20% | -19%
CCCn1c(/C=C/c2cc[n+](C)cc2)nc2ccccc21 | -12%[46.1 µM] | u | -4% | -16%[46.1 µM] | -13% | i
O=C(/C=C/c1cccs1)Nc1ccc(Br)cn1 | u | -66* | 41% | u | -29% | -21%
COc1ccc(S(=O)(=O)N2CCN(CCCOc3ccc(F)cc3)CC2)cc1OC | u | u | u | 10µM* | -23% | -9%
CN(C)S(=O)(=O)c1cccc(NC(=O)c2cccc(S(=O)(=O)N3CCCCCC3)c2)c1 | u | -61* | u | u | u | -27%
CC(=O)Oc1cc2c(c(C)c1OC(C)=O)CC=C1[C@]3(C)CC[C@]4(C)CC[C@@](C)(C(=O)O)CC4[C@]3(C)CC[C@]12C (stereo not given in full) | x | x | 35µM* | x | -19% | -21%
COC(=O)[C@]12C[C@H](CC(=O)NCCCCc3ccccc3)C(=O)N(Cc3ccccc3)C1=C[C@H](C1CCCC1)O[C@@H]2C | x | 4 | x | x | x | x
O=C(O)C1Cc2c([nH]c3ccccc23)C(c2coc3ccccc3c2=O)N1 (stereo not given) | x | x | 1% | x | x | x
Cc1ccc(C(=O)N2CCc3cc(CNC(=O)c4ccnn4C)ccc32)cc1 | u | -70* | u | x | u | -16%
COc1cccc(N=Nc2ccc3ccccc3c2O)c1 | x | 34 | -59% | x | x | x
CCOC(=O)c1cccc(NC(=O)C2Cc3ccccc3N2C(=O)c2ccccc2)c1 (stereo not given) | 11%[46.1 µM] | 12 | -1% | x | -10% | -6%
Nc1cc(=O)[nH]c(SCc2ccc(Cl)cc2Cl)n1 | x | -60* | u | x | x | x
COc1cc(NC(=O)CSc2nnc3c4ccccc4n(C)c3n2)cc(OC)c1OC | x | x | x | x | -5% | u
C=CCN1c2ccccc2[C@]23CCC(=O)N(CCCOC(C)C)C2=NC(C(=O)OC)=C(C(=O)OC)[C@H]13 | x | x | x | -10%[14.2 µM] | x | x
Cc1ccc(Nc2nc(NCc3ccccc3)nc3ccsc23)c(C)c1 | x | -62* | u | x | u | u
Fc1cccc(CNCCc2c[nH]c3ccccc23)c1 | x | -24 | 12% | x | x | x
Cc1sc2ncnc(N3CCC(C(=O)NNC(=O)COc4cccc(C(F)(F)F)c4)CC3)c2c1C | 3% | -2 | 25µM* | 0% | -15% | i
COc1ccc(N2CCN(C(=O)c3ccc(COc4ccc([N+](=O)[O-])cc4)o3)CC2)cc1 | u | u | 28µM* | u | -15% | -4%
Cc1cc(NC(=O)CSCC(=O)Nc2ccccc2N2CCCCC2)no1 | u | -21 | -5% | u | -23% | -9%
CCc1ccc(-c2nc(CN3CCCC(C(=O)N4CCN(c5cc(Cl)ccc5C)CC4)C3)c(C)o2)cc1 (stereo not given) | u | -86* | u | u | u | u
Cc1ccc(NS(=O)(=O)c2ccc3c(c2)NC(=O)CCS3)cc1C | -22%[46.1 µM] | u | -16% | x | 0.89µM* | u
SMILES | LASV entry inh | HCMV inh | FMDV inh | MARV entry inh | VACV Venus inh | VACV mCherry inh
O=C(Nc1cccs1)Nc1c(F)c(F)c(F)c(F)c1F | u | -61* | 20% | -23% | -15% | -17%
COc1ccc(-c2onc(C)c2C)cc1S(=O)(=O)N1CCN(c2cc(C)ccc2C)CC1 | -11%[46.1 µM] | -26 | -23% | x | -19% | i
Cc1ccc(NC(=O)Cn2c(=O)n(-c3ccc(C)cc3)c(=O)c3ccc(C(=O)NCc4ccccc4Cl)cc32)cc1 | u | -60* | 0% | 2%[46.1 µM] | u | u
COc1cc(/C=C2/C(=O)NN(c3ccc(C)c(Cl)c3)C2=O)cc([N+](=O)[O-])c1O | x | -30 | -27% | x | x | x
Cc1ccc2[nH]c(=O)c3cc(C(=O)N(C)c4ccc(C)c(C)c4)sc3c2c1 | x | -61* | u | x | x | x
Cc1cn2c(=O)cc(COc3ccc(NC(=O)c4ccc(C(C)(C)C)cc4)cc3)nc2s1 | 19%[46.1 µM] | -20 | -12% | 22%[46.1 µM] | u | -27%
C/C(=N\NC(=O)CNc1cccc(C)c1)c1ccc(Br)s1 | -19% | -62* | 9% | 7% | -20% | -6%
COc1ccc(NC(=O)c2ccc(C)o2)c([N+](=O)[O-])c1 | 6% | -12 | 36% | 1% | -1% | -3%
Cc1ccc(C)c(C(=O)Cn2ncc(Cl)c(Cl)c2=O)c1 | u | -97* | 32µM* | 10µM* | u | -21%
Cc1ccc(NC(=O)c2cccc(S(=O)(=O)N3CCN(c4ccccc4)CC3)c2)nc1 | -1% | -85* | -25% | u | -11% | -28%
Cc1cc(=O)oc2cc(Oc3ccc([N+](=O)[O-])cc3[N+](=O)[O-])ccc12 | -26% | 3 | 35µM* | u | -8% | i
Cc1ccc(C(C)C)c(OCC(O)CN2CCN(c3ccccc3F)CC2)c1 (stereo not given) | 24%[46.1 µM] | u | -25% | x | -22% | -19%
Cc1cc(C)cc(NS(=O)(=O)c2ccc(-c3cc(C)no3)cc2)c1 | u | -80* | 21% | x | u | -29%
Clc1ccc(C2=NNC(=NCc3ccccc3)SC2)cc1 | 20% | -79* | 33% | u | -15% | u
Cc1ccc(C(=O)Nc2cnn(-c3ccc(C(=O)NCc4nc(-c5ccccc5)n[nH]4)cc3)c2)c(C)c1 | x | x | -18% | x | -25% | -21%
COC(=O)c1cccc(C(=O)N2CCc3c(C(=O)OC)c(OCc4ccccn4)cc(=O)n3CC2)c1 | x | x | -8% | x | 5% | -6%
CSc1ncc(C(=O)Nc2cc(C)cc(C)c2)c(-c2ccccc2)n1 | 20%[46.1 µM] | -4 | -15% | x | -2% | -8%
N#Cc1c(C(F)(F)F)cc(-c2cccs2)nc1SCC(=O)Nc1ccccc1F | 1%[46.1 µM] | -31 | -8% | x | -5% | -2%
CN(CCc1ccccc1)C(=O)c1ccc(NC(=O)Cc2ccc(NC(=O)C3CCN(C(=O)c4ccccc4)CC3)cc2)cc1 | x | -63* | -8% | x | -20% | u
CCN(CC)C(=O)c1sc2c(c1C)c(=O)n(CCc1ccccc1)c(=O)n2Cc1ccc(C)cc1 | -24%[46.1 µM] | -20 | u | x | -7% | -20%
COc1ncc2nc(-c3ccc(F)cc3)c(=O)n(C)c2n1 | x | x | 10% | x | x | x
CCn1c(=O)cc(OCC(=O)NCc2ccccc2OC)c2ccccc21 | 4%[46.1 µM] | -9 | u | -27%[46.1 µM] | -3% | -12%
C[C@H](O)C#Cc1ccc2c(c1)O[C@@H](CN(C)Cc1ccc(-c3ccccc3)cc1)[C@H](C)CN([C@@H](C)CO)S2(=O)=O | x | -82* | u | x | u | -23%
CCc1ccccc1Nc1nn2c(=O)c3ccc(C(=O)NC(C)c4ccccc4)cc3nc2s1 (stereo not given) | -23%[46.1 µM] | -30 | u | x | -28% | -24%
